Assay results reported in PubChem BioAssay.
Activity calls are given as the source filed them.

Experiments:
Albumin (Bos taurus) = Albumin (Bos taurus) (UniProt P02769); experiment: bovine serum albumin binders on microarray, profiling panel, artefact control for SMM control protein annotation, biochemical, small-molecule microarray, Alexa647 label, 635/667 nm fluorescence (AID 1118); settings: BSA-A647 binding, fluorescence 635 nm, higher = more signal;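 also: score merges 667 nm emission intensity and signal-to-noise per printed compound spot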
[1] = small-molecule microarray binders of probe aXIP, primary screen, biochemical, NeuroSMM set, 635/667 nm fluorescence (AID 1119); settings: higher = more signal, called active from +8 up or from −8 down;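 also: probe is the protein aXip251-270 applied at 1 µg/mL to compound-printed slides; binding of probe to printed compounds measured as 667 nm fluorescence plus signal to noise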
[2] = small-molecule binders of probe aNOTCH3, primary screen, biochemical, small-molecule microarray, 635/667 nm fluorescence (AID 1120); settings: higher = more signal;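 also: probe is a biotin-tagged antibody raised against NOTCH3 rather than NOTCH3 protein; score merges spot fluorescence near 667 nm with spot signal to noise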
[3] = small-molecule binders of probe aNOTCH2, primary screen, biochemical, small-molecule microarray, 635/667 nm fluorescence (AID 1121); settings: higher = more signal;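 also: score merges feature fluorescence read at 667 nm with its signal to noise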
[4] = molecular target: Carbonic anhydrase 2 (Homo sapiens) (UniProt P00918); experiment: CAII small-molecule binders, profiling panel, biochemical, small-molecule microarray, Alexa647-labelled CAII (AID 1122); settings: CAII-A647 binding fluorescence, higher = more signal
[5] = COS7 lysate on small-molecule microarray, probe aHis, 635 nm (AID 1123); settings: COS7 cell lysate, fluorescence, higher = more signal;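 also: z-score combines 667nm fluorescence intensity with signal-to-noise per printed compound spot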
[6] = compound binding in COS7 lysate, probe aLAP1, primary screen, cell lysate, small-molecule microarray (AID 1124); settings: probe aLAP1, fluorescence, higher = more signal;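 also: lysate comes from COS7 cells expressing LAP1 and is applied at 0.3 µg/mL; score merges spot fluorescence near 667 nm with signal-to-noise over triplicate slides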
Sam68 (KHDRBS1) = experiment: Sam68 small-molecule binders, primary screen, biochemical, small-molecule microarray, 635 nm fluorescence (AID 1125); settings: small-molecule microarray binding, higher = more signal;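 also: score merges 667 nm channel intensity with signal to noise over triplicate slides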
[7] = system: Chordin-like protein 2 (CHRDL2); experiment: CHRDL2 small-molecule binders, primary screen, biochemical, small-molecule microarray, 635 nm fluorescence (AID 1126); settings: small-molecule microarray binding, fluorescence 635 nm; higher = more signal;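 also: printed compound slides probed with Chrdl2 protein at 4 µg/mL for 1 h at 4 C; score merges 667 nm emission intensity with signal to noise over three replicate slides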
[8] = molecular target: Concanavalin-A (Canavalia ensiformis) (UniProt P02866); experiment: ConA small-molecule binders, primary screen, artefact control for SMM control protein annotation, biochemical, small-molecule microarray, Alexa647 label, 635 nm (AID 1127); settings: ConA-A647 binding fluorescence, higher = more signal;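 also: z combines 667 nm emission intensity with signal-to-noise across three replicate slides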
[9] = anti-His antibody binders, primary screen, artefact control for SMM control protein annotation, biochemical, small-molecule microarray, 635 nm fluorescence (AID 1128); settings: anti-His Alexa647 antibody binding, higher = more signal;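 also: score merges feature fluorescence with signal-to-noise for each printed compound spot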
[10] = system: Human papillomavirus type 1a E7 protein (residues 1-88); experiment: HPV1a E7 small-molecule binders, primary screen, biochemical, small-molecule microarray, residues 1-88, 635 nm (AID 1129); settings: small-molecule microarray binding, fluorescence 635 nm; higher = more signal
[11] = molecular target: Focal adhesion kinase 1 (Homo sapiens) (UniProt Q05397); experiment: small-molecule microarray binders of FAK, primary screen, biochemical, 635/667 nm fluorescence, BSA, DTT (AID 1130); settings: PTK2 binding, 635 nm fluorescence, higher = more signal;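 also: composite of spot emission at 667 nm and signal to noise over triplicate slides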
[12] = system: Fibrinogen (Alexa647-labelled); experiment: fibrinogen binders on compound microarrays, profiling panel, artefact control for SMM control-protein annotation, biochemical, small-molecule microarray, 635/667 nm fluorescence (AID 1131); settings: fibrinogen-A647 binding fluorescence, higher = more signal;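 also: z-score merges 667 nm fluorescence with per-spot signal-to-noise over triplicate slides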
[13] = molecular target: Follistatin (Homo sapiens) (UniProt P19883); experiment: follistatin binders on small-molecule microarrays, primary screen, biochemical, small-molecule microarray, 635/667 nm fluorescence (AID 1132); settings: FST binding, 635 nm fluorescence, higher = more signal
[14] = molecular target: Fibroblast growth factor 2 (Homo sapiens) (UniProt P09038); experiment: FGF2 binders on small-molecule microarrays, primary screen, biochemical, small-molecule microarray, 635/667 nm fluorescence (AID 1133); settings: small-molecule microarray binding, FGF2, fluorescence 635/667; higher = more signal
[15] = mitochondrial membrane potential change in A549 cells, profiling panel, cell-based, JC-1 fluorescence, basal, 24 h, 100 nL (AID 1138); settings: higher = more signal;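 also: A549 lung adenocarcinoma cells under basal conditions with no added stimulus; test concentration not given here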
Lefty1 = Lefty1 binders on small-molecule microarrays, primary screen, biochemical, small-molecule microarray, 635/667 nm fluorescence (AID 1139); settings: small-molecule microarray binding, fluorescence 635/667; higher = more signal
[16] = system: wheat germ agglutinin (Triticum aestivum), Alexa647-labelled; experiment: wheat germ agglutinin binders on compound microarrays, profiling panel, artefact control for SMM control-protein annotation, biochemical, small-molecule microarray, 635/667 nm fluorescence (AID 1140); settings: WGA-A647 binding, 635 nm fluorescence, higher = more signal;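 also: score merges 667 nm feature emission with signal to noise over triplicate slides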
[17] = molecular target: Luciferin 4-monooxygenase (Photinus pyralis) (UniProt P08659); experiment: firefly luciferase enzyme inhibitors, primary screen, biochemical, luminescence, purified enzyme, 2006 set (AID 1141); settings: SteadyGlo luminescence, 30 min, higher = more signal, called active from +8 up or from −8 down;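 also: cell-free assay with purified firefly luciferase at 100 ng per well in PBS; test concentration not given here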
Luciferin 4-monooxygenase (Photinus pyralis), sequence (P08659 whole entry, looked up): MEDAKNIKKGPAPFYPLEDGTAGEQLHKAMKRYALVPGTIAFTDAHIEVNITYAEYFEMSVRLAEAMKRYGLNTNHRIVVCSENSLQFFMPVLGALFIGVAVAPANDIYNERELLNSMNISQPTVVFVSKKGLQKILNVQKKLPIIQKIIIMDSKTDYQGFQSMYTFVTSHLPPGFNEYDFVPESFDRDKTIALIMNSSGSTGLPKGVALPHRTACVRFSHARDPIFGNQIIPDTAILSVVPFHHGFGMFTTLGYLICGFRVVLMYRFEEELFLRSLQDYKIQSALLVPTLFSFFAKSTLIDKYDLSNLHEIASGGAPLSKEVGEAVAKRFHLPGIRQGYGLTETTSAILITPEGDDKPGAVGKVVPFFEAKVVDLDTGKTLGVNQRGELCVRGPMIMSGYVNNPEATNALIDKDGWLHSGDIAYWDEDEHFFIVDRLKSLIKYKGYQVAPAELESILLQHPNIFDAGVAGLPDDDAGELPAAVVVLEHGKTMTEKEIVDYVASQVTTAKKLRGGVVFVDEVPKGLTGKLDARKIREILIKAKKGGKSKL

Follistatin (Homo sapiens), sequence (P19883 whole entry, looked up): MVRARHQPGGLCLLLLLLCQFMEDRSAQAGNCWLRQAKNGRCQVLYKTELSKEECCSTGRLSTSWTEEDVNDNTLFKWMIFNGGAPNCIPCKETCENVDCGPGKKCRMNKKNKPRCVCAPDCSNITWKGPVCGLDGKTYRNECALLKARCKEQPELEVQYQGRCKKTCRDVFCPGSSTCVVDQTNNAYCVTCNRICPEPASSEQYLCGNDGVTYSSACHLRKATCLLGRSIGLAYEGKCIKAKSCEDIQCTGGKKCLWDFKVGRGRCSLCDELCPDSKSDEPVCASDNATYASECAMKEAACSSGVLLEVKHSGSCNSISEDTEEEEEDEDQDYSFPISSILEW
Focal adhesion kinase 1 (Homo sapiens), sequence (Q05397 whole entry, looked up): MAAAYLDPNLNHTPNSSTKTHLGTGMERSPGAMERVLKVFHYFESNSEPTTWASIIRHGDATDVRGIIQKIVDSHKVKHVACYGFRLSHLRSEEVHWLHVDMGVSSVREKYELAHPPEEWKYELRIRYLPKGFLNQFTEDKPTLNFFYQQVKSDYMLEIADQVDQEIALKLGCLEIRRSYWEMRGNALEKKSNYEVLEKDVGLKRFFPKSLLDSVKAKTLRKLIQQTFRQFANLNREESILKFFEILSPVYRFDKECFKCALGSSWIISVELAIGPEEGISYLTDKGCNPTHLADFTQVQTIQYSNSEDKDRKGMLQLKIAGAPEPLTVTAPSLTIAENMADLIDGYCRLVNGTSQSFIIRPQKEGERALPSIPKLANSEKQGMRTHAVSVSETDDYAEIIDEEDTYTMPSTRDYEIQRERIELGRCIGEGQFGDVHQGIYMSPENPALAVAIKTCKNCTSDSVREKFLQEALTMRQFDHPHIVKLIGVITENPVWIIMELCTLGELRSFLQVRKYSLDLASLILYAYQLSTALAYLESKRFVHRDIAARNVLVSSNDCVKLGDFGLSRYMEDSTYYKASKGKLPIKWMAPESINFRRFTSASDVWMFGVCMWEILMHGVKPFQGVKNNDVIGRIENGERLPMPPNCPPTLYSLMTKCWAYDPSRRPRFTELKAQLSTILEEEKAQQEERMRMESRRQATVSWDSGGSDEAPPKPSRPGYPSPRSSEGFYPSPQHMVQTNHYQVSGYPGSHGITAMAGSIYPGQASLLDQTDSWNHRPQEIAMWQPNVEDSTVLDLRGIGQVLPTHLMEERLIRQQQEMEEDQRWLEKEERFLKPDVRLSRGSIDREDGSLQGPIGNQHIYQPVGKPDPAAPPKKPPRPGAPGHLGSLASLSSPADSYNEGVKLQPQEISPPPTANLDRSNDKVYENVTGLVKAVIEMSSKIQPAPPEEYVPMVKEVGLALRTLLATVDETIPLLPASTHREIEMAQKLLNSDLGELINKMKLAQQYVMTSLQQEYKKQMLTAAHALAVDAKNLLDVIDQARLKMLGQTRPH
Fibroblast growth factor 2 (Homo sapiens), sequence (P09038 whole entry, looked up): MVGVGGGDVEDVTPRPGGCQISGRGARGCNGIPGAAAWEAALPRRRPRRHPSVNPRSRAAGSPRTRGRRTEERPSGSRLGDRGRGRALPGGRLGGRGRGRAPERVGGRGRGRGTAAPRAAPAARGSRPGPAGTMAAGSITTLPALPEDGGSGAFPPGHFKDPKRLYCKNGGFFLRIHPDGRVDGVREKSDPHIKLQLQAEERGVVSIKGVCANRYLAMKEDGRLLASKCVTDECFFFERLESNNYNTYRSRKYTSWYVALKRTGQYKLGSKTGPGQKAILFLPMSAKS
Albumin (Bos taurus), sequence (P02769 whole entry, looked up): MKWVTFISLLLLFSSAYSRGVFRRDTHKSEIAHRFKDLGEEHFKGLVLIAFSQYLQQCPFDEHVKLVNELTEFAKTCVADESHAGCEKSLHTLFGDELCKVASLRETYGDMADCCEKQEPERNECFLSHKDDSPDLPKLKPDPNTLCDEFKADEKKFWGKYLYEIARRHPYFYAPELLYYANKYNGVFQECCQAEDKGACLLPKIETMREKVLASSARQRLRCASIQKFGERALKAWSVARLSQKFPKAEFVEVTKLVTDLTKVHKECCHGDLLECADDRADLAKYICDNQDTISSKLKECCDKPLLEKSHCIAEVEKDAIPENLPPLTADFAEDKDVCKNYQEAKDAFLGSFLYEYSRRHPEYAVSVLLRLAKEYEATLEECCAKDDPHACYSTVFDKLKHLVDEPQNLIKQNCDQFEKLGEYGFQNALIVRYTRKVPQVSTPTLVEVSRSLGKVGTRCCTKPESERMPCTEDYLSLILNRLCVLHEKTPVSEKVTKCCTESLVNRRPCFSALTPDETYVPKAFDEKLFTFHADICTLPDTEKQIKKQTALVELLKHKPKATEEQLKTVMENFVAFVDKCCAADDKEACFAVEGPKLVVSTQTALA
Concanavalin-A (Canavalia ensiformis), sequence (P02866 whole entry, looked up): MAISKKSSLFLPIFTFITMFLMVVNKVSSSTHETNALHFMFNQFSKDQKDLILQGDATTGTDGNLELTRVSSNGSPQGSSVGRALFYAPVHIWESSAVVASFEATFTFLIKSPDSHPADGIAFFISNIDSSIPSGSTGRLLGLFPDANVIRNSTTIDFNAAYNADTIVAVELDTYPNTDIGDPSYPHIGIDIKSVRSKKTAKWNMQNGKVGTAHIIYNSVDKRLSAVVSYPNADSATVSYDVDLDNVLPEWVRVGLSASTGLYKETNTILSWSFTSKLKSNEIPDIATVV

SMILES | composite z-score (Albumin (Bos taurus)) | composite Z-score [1] | composite z-score [2] | composite z-score [3] | composite z-score [4] | composite z-score [5] | composite z-score [6] | composite z-score (Sam68 (KHDRBS1)) | composite z-score [7] | composite z-score [8] | composite z-score [9] | composite z-score [10] | composite z-score [11] | composite z-score [12] | composite z-score [13] | composite z-score [14] | z-score [15] | composite z-score (Lefty1) | composite z-score [16] | z-score [17]
C=CC[C@]1(C(=O)N(C)C)N=C(c2ccc(OCCCO)cc2)O[C@H]1c1ccccc1 | 0.641 | -0.001 (inactive) | 0.297 | -0.124 | 0.687 | 2.93 | 0.795 | 1.26 | -0.336 | 0.999 | 0.661 | 1.23 | 1.04 | 0.951 | 0.915 | -0.165 | -0.259 | 0.457 | 0.149 | -1.52 (inactive)
COc1ccc(C(=O)Nc2ccc(CN3C(=O)[C@]4(O[C@H](CCn5cc([C@H](O)c6ccccc6)nn5)[C@@H]([Si](C)(C)c5ccc(OC)cc5)[C@@H]4C)c4ccccc43)cc2)cc1 | 0.109 | 0.0958 (inactive) | 0.0026 | -0.132 | 0.52 | 0.891 | -0.127 | 0.619 | -0.313 | -0.0974 | -0.271 | -0.303 | -0.288 | 0.107 | 0.971 | -0.224 | 0.496 | 0.444 | 0.849 | -0.363 (inactive)
CN1C(=O)C2C=CC(C(O)c3cccc4ccccc34)N(NC(=O)OC(C)(C)C)C2C1=O (stereo not given) | 1 | 0.58 (inactive) | 0.479 | 0.385 | 0.752 | 2.95 | 1.57 | 1.3 | -0.705 | 1.17 | 1.45 | 1.02 | 1.83 | 0.691 | 0.435 | -0.331 | 0.274 | -0.516 | 1.16 | 0.216 (inactive)
COC(=O)[C@@]1(Cc2ccc(F)cc2)[C@H]2c3cc(C(=O)N(C)C)n(CCSCCO)c3C[C@H]2CN1C(=O)c1ccccc1 | 1.04 | 0.116 (inactive) | 0.0179 | -0.0568 | 0.726 | 2.15 | 0.96 | 0.584 | 0.191 | -0.103 | 2.06 | 0.674 | 0.879 | 0.241 | 0.297 | -0.254 | 0.554 | -0.601 | 0.45 | 0.0635 (inactive)
O=C1c2ccccc2[C@](Cc2ccccc2I)(C(=O)NC2CC2)[C@H](c2ccc(CO)cc2)N1Cc1ccccc1Cl | 0.0646 | -0.057 (inactive) | 0.265 | 0.0563 | 0.574 | 1.93 | 0.696 | 1.31 | 0.0424 | 0.997 | 1.07 | 1.17 | 0.344 | 0.0468 | 1.23 | 1.6 | 0.756 | 0.0036 | 0.86 | -0.0487 (inactive)
CC(C)(C)OC(=O)CC[C@]1(C(=O)N2CCCCC2)N=C(c2ccc(OCCCO)cc2)O[C@H]1c1ccccc1CN=[N+]=[N-] | 0.982 | -0.43 (inactive) | 0.516 | 0.381 | 0.801 | 2.74 | 0.762 | 1.3 | 0.388 | 1.2 | 3.05 | 1.21 | 0.72 | 0.978 | 1.4 | 1.42 | 2.94 | 0.675 | 1.09 | -3.56 (inactive)
COc1ccc([Si](C)(C)[C@@H]2[C@@H](CCO)O[C@]3(C(=O)N(Cc4cccc(N5C(=O)COc6ccccc65)c4)c4ccccc43)[C@H]2C)cc1 | 0.663 | 0.215 (inactive) | -0.126 | -0.0576 | 0.163 | 1.35 | 0.0386 | 0.19 | -0.117 | 1.03 | 0.279 | 0.733 | 0.0257 | 0.415 | -0.0428 | 0.327 | -1.04 | 0.0695 | 0.764 | -0.123 (inactive)
COc1ccc(CCNC(=O)[C@@H]2c3ccccc3C(=O)N(Cc3ccccc3C(F)(F)F)[C@H]2c2ccc(CO)cc2)cc1 | -0.187 | 1.36 (inactive) | -0.246 | -0.0664 | 0.466 | 1.29 | 0.57 | 0.501 | -1.34 | -0.272 | 0.263 | 0.656 | 0.495 | -0.731 | 0.566 | -0.388 | 1.07 | -0.526 | 0.665 | 0.912 (inactive)
C=C[C@H](C)[C@H](OC(=O)Nc1ccc(SC)cc1)c1ccc(O)c2ccccc12 | 0.801 | -0.53 (inactive) | -0.311 | -0.192 | 0.736 | 0.518 | -0.0167 | -0.581 | -0.0707 | -0.252 | 0.499 | -0.526 | 0.209 | -1.35 | 1.08 | 0.162 | -1.51 | 0.192 | -0.341 | -2.89 (inactive)
COc1cc(C(O)C2C=CC3C(=O)N(C)C(=O)C3N2NC(=O)OC(C)(C)C)cc(OC)c1OC (stereo not given) | 1.03 | 0.523 (inactive) | 0.576 | 0.46 | 0.682 | 2.63 | 0.954 | 1.26 | -0.217 | 0.92 | 1.28 | 1.21 | 0.474 | 1.03 | 0.0314 | -0.0371 | -0.54 | -0.338 | 0.807 | 0.225 (inactive)
COC(=O)C(CC#Cc1ccc2c(c1)[C@]1(C(=O)N2)[C@H](c2ccc(O)cc2)N2[C@H](c3ccccc3)[C@H](c3ccccc3)OC(=O)[C@H]2[C@@H]1C(N)=O)C(=O)OC | -0.999 | -0.421 (inactive) | -0.256 | -0.118 | -0.669 | -0.43 | -0.404 | -1.43 | -2.25 | -1.3 | -2.69 | -1.91 | -0.627 | -1.96 | -2.01 | -1.44 | 1.42 | -2.6 | -2.35 | -0.899 (inactive)
COCCOC(=O)N1C(=O)[C@@]2(c3ccccc31)[C@H](c1ccc(OCCO)cc1)N1[C@H](c3ccccc3)[C@H](c3ccccc3)OC(=O)[C@H]1[C@@H]2C(=O)NC[C@H](O)c1ccccc1 | 0.128 | 0.774 (inactive) | 0.327 | -0.084 | 0.505 | 1.91 | 0.123 | 1.29 | 0.508 | 1.02 | 1.95 | 1.23 | 0.327 | 0.937 | 1.32 | 1.03 | 0.414 | 0.714 | 1.05 | -0.652 (inactive)
CCCC=C(CCC)[C@@H](NS(=O)(=O)c1ccccc1)c1ccc(C(F)(F)F)cc1 | 0.871 | 0.35 (inactive) | 0.23 | 0.277 | 0.578 | 2.65 | 0.17 | 1.32 | 0.24 | 1.09 | 0.438 | 1.21 | 1.03 | 0.979 | 0.831 | -0.0779 | -1.64 | 0.219 | 0.72 | 2.08 (inactive)
COC(=O)C(CC#Cc1ccc2c(c1)[C@]1(C(=O)N2)[C@H](C(=O)N2CCc3cc(OC)c(OC)cc3C2)[C@H]2C(=O)O[C@H](c3ccccc3)[C@H](c3ccccc3)N2[C@@H]1c1ccc(O)cc1)C(=O)OC | -1.1 | -0.0536 (inactive) | 0.233 | 0.0273 | 0.326 | 1.64 | -0.137 | 1.29 | 1.25 | 1.16 | 2.77 | 1.22 | 0.695 | 0.867 | 1.49 | 1.84 | -1.48 | 1.14 | 0.664 | 8.96 (active)
CC[C@@H]1[C@@H]2C3C(=O)N(CC)C(=O)C3CC(=O)[C@@H]2[C@H](c2ccc(C)cc2)N1S(=O)(=O)c1ccc(C)cc1 (stereo not given in full) | 0.701 | -0.304 (inactive) | 0.0077 | 0.131 | 0.749 | 2.61 | 1.64 | 1.34 | -0.337 | 0.876 | 0.189 | 1.2 | 0.381 | -0.826 | 0.573 | -0.415 | -0.0765 | 0.417 | 0.519 | 1.46 (inactive)
